The values below come from PubChem BioAssay (NCATS).

Calls of active or inactive are those of the source. The call rests on the fitted dose curve; in most records, active means well fitted inhibition curve with a large enough effect; inconclusive means small, poorly fitted or top-dose-only effect; inactive means flat fitted curve, though single readings scatter. Where a SMILES comes first, the peptide text is derived from it. [ ]: non-standard residue; d: D form. PhLac = O=C(O)[CH](O)Cc1ccccc1; NMeV = CN[CH](C(=O)O)C(C)C

The subject of the assay is Nanoluciferase (engineered Oplophorus gracilirostris luciferase). The assay is described as follows: Primary Nanoluciferase (NLuc) qHTS assay for identification of artifact compounds. (AID 1845222). Conditions: NLuc-conditioned medium, Nano-Glo luminescence, 5 min; series mostly up to 54.1 µM; activity, negative = inhibition: at the top concentration. From the text: PI: Alexander Tropsha Ph.D.
UNC Eshelman School of Pharmacy
University of North Carolina, Chapel Hill, North Carolina
Hits from high-throughput screening (HTS) of chemical libraries are often false positives due to their interference with the assay detection technology. In response to this problem, we generated the largest publicly available library of chemical liabilities and developed a free webtool to predict HTS artifacts, both of which are described herein. More specifically, we generated, curated, and integrated HTS datasets for thiol reactivity, redox activity, and luciferase (firefly and nano) activity. Using these curated datasets, we developed and validated several Quantitative Structure-Interference Relationship (QSIR) models to predict nuisance behavior. […] These models were employed for virtual profiling of the National Center for Advancing Translational Science's (NCATS) in-house library, and 256 compounds for each assay were selected for the experimental validation of nuisance behavior. The BA for these external predictions ranged from 58 to 78% for compounds within the applicability domains of the models. […] The models developed in this study, along with aggregation models previously developed by our group (SCAM Detective) were implemented in "Liability Predictor," an online tool which may be used as part of chemical library design or for triaging HTS hits. Both the models and the curated datasets are publicly available at https://liability.mml.unc.edu/.
SEQUENCE No. (e.g., 1, 2, 3, etc.); […] (e.g., Cells, Incubation, Reagent, etc.); VALUE; DESCRIPTION.
1; Reagent; 2 uL; Nanoluciferase media.
2; Compounds and control; 16 nL; Kalypsis pin tool (Wako USA) equipped with a 1536-well pin head.
4; Reagent; 2 uL; Luciferase enzyme.
6; Detection; Luminescence, ViewLux microplate reader.
NOTES (numbers refer to Sequence numbers above)
1. Medium was collected from the culture flasks of NLuc-expressing S16 cells (80% confluent) prior to cell plating, filtered through a 0.22um filter, and frozen at -20C prior to use. Media was diluted (1:55) and 2 uL was dispensed into all wells of a 1536-well assay plate (solid-bottom white plate; Greiner Bio One, Monroe, NC).
2. A Wako Pin-tool (Wako Automation, Richmond, VA) was used to transfer 16 nL of compounds (consisting of 7-plates in qHTS format, final concentration range 18.3 nM to 114 uM) or control Cilnidipine (final concentration range 623 nM to 80 uM).
3. 15 min. incubation at room temperature protected from light.
4. 2 uL of NLuc substrate (1:100 in Nano-Glo luciferase buffer; Nano-Glo luminescence assay, Promega, Madison, WI) was dispensed for a final assay volume of 4 uL.
5. Plates were centrifuged (121xg, 15 seconds) and incubated for 5 minutes.
6. Samples were read for luminescence on a ViewLux CCD imager (PerkinElmer). Data were normalized to no-enzyme (0% activity) and no-inhibitor (DMSO; 100%) controls and the resulting percent inhibition data were fitted to a 4-parameter Hill equation using NCATS in-house software.
In general terms: Quantitative high-throughput screening tests each substance at several concentrations.
For `CC(C)C(C(=O)N1CCCC1C(=O)O)N(C)C(=O)C(O)Cc1ccccc1` (stereo not given) (H-[PhLac]-[NMeV]-Pro-OH; configuration not given here), the “activity, negative = inhibition” value is 1.87% (inactive).

Regarding `CC1OC(O[C@H]2[C@@H](O)C[C@@]3(C)C([C@H](O)C[C@]4(C)C3CC=C3C5CC(C)(C)CC[C@]5(C(=O)OC5OC(CO)C(O)C(O)C5OC5OCC(OC6OCC(OC7OCC(O)C(O)C7O)C(O)C6O)C(OC6OCC(O)(CO)C6O)C5O)CC[C@]34C)[C@]2(C)CO)C(O)C(O)C1O` (stereo not given in full), the activity, negative = inhibition was 3.85% [at 11.6 µM] (inactive).

As for `NCCOCCOCCNC(=O)Cc1ccc(Nc2nc(NCc3ccc(F)cc3)nc(NCC3CCCCC3)n2)cc1`, the “activity, negative = inhibition” value was 2.58% (inactive).

For `NC(=O)c1ccc(OCC2NC(=O)C3CCCN3C2=O)cc1` (stereo not given), the “activity, negative = inhibition” value is -2.33% (inactive).

Turning to `N#CCc1ccc(O)cc1O[C@@H]1O[C@H](CO)[C@@H](O)[C@H](O)[C@H]1O`, the “activity, negative = inhibition” value is 1.61% (inactive).

On to `Cc1cc(C)c(S(=O)(=O)N(Cc2ccc(-c3cccc(S(C)(=O)=O)c3)cc2)Cc2ccc(C(F)(F)F)o2)c(C)c1`, for which the “activity, negative = inhibition” value is 3.69% (inactive).

Regarding `CC(=O)NC(CCC(=O)O)C(=O)NCCc1ccc(O)cc1` (stereo not given), the “activity, negative = inhibition” value was 4.32% (inactive).

For the compound `C[C@@H](OC(=O)/C=C/c1ccc(O)cc1)C1=C[C@]2(C=C[C@@H]3C(C(=O)O)=CO[C@@H](O[C@@H]4O[C@H](CO[C@@H]5O[C@H](CO)[C@@H](O)[C@H](O)[C@H]5O)[C@@H](O)[C@H](O)[C@H]4O)[C@@H]32)OC1=O`, the “activity, negative = inhibition” value was 2.95% [at 25.7 µM] (inactive).

As for `CC1=CC(=O)CC(C)(C)C1CCC(C)OC1OC(COC(=O)c2cc(O)c(O)c(O)c2)C(O)C(O)C1O` (stereo not given), the “activity, negative = inhibition” value is 0.568% [at 25.7 µM] (inactive).

As for `CC(O)(CC(=O)O)CC(=O)O[C@@H]1[C@@H](O)[C@H](OCCc2ccccc2)O[C@H](CO)[C@H]1O` (stereo not given in full), the “activity, negative = inhibition” value was -0.648% [at 25.7 µM] (inactive).

As to `O=C1Nc2ccc(O)cc2O[C@H]1O[C@@H]1O[C@H](CO)[C@@H](O)[C@H](O)[C@H]1O`, the “activity, negative = inhibition” value was 1.73% (inactive).

`Cc1cc(Nc2ncc(Cl)c(Nc3ccccc3S(=O)(=O)C(C)C)n2)c(OC(C)C)cc1C1CCNCC1`: the “activity, negative = inhibition” value was 1.91% (inactive).

As for `CC1CC(=O)C2=C(O1)OC1(C)CCC3C(C)(C)C=CC(=O)C3(C)C1C2` (stereo not given), the “activity, negative = inhibition” value was -0.183% (inactive).

As to `COc1cc(/C=C/c2cc(O)cc(O[C@@H]3O[C@H](CO)[C@@H](O)[C@H](O)[C@H]3O)c2)ccc1O`, the “activity, negative = inhibition” value was -8.15% [at 25.7 µM] (inactive).

As for `OCC1OC(Oc2cc(O)c3c(c2)OC(c2ccc(O)cc2)C(O)C3)C(O)C1O` (stereo not given), the “activity, negative = inhibition” value was 1.61% [at 25.7 µM] (inactive).

For the compound `CC(=O)c1cnc2ccc(-c3cc(Cl)c(O)c(Cl)c3)nc2c1NC1CCC(CN(C)C)CC1` (stereo not given), the activity, negative = inhibition is 0% [at 11.6 µM] (inactive).

For the compound `C=C[C@H]1[C@H](O[C@@H]2O[C@H](CO[C@@H]3OC[C@](O)(CO)[C@H]3O)[C@@H](O)[C@H](O)[C@H]2O)OC=C2C(=O)OCC[C@H]21`, the “activity, negative = inhibition” value was 0.834% [at 25.7 µM] (inactive).

Regarding `CC/C=C\C[C@H]1C(=O)C=C[C@@H]1CCCCCCCC(=O)O`, the “activity, negative = inhibition” value was -6.09% (inactive).

`C=C1C2(CCC(=O)OC2(C)C)CC(OC(=O)/C(C)=C/C)C2(C)C13OC14C(=O)OC(C)(C(=O)C12C(=O)OC4C)C3OC(C)=O` (stereo not given): the “activity, negative = inhibition” value is 3.08% [at 25.7 µM] (inactive).

Regarding `CC1=CC(=O)OC(C)(CC(C)(O)C(=O)O)C1` (stereo not given), the “activity, negative = inhibition” value was -1.43% (inactive).

Take `CC1NC(=O)C(Cc2c[nH]c3ccccc23)NC1=O` (stereo not given): the “activity, negative = inhibition” value is 0.322% (inactive).

Consider `CC1CCC2C(C)(C)CC(C)(CO)C2(O)C1C(=O)O` (stereo not given), for which the “activity, negative = inhibition” value was 2.06% (inactive).

Regarding `CN(C)c1cccc(-c2c3c(=O)n(-c4ccccc4Cl)[nH]c3cc(=O)n2C)c1`, the “activity, negative = inhibition” value was -5.26% (inactive).

Consider `CCNC(=O)[C@@H]1CCCN1C(=O)[C@H](CCCN=C(N)N)NC(=O)[C@H](CC(C)C)NC(=O)[C@@H](C)NC(=O)[C@H](Cc1ccc(O)cc1)NC(=O)[C@H](CO)NC(=O)[C@H](Cc1c[nH]c2ccccc12)NC(=O)[C@H](Cc1cnc[nH]1)NC(=O)[C@@H]1CCC(=O)N1`, for which the “activity, negative = inhibition” value is 0.73% [at 25.7 µM] (inactive).

Consider `CC(/C=C/[C@]1(O)[C@@]2(C)CO[C@@]1(C)C[C@@H](O)C2)=C\C(=O)O[C@@H]1O[C@H](CO)[C@@H](O)[C@H](O)[C@H]1O`, for which the “activity, negative = inhibition” value is -3.44% [at 25.7 µM] (inactive).

On to `CCCCN(CCCC)C(=O)CN1C[C@H](c2ccc3c(c2)OCO3)[C@@H](C(=O)O)[C@@H]1c1ccc(OC)cc1`, for which the “activity, negative = inhibition” value is -6.15% (inactive).

In the case of `COc1cc(/C=C/C(=O)O[C@H]2[C@H](OC(=O)/C=C/c3cc(OC)c(O)c(OC)c3)O[C@H](CO[C@@H]3O[C@H](CO)[C@@H](O)[C@H](O)[C@H]3O)[C@@H](O)[C@@H]2O)ccc1O`, the “activity, negative = inhibition” value was -3.65% [at 25.7 µM] (inactive).

In the case of `C=CC(C)(C)C12CC3C(=O)NC(Cc4cnc[nH]4)C(=O)N3C1Nc1ccccc12` (stereo not given), the “activity, negative = inhibition” value was 3.61% (inactive).

Consider `CC(C)(OC1OC(CO)C(O)C(O)C1O)C1CCC(O)(CO)C2CC(O)C(C)(O)C2C1` (stereo not given), for which the “activity, negative = inhibition” value is 0% [at 25.7 µM] (inactive).

With `CO[C@@]12CC3[C@@H]([C@@H](O)[C@@H](OC(C)=O)C4[C@](C)(COC(C)=O)CCC[C@]34C)[C@@H](C)C1=CC(=O)O2` (stereo not given in full), the “activity, negative = inhibition” value was -1.54% [at 25.7 µM] (inactive).

For the compound `COC1CCCC/C(C)=C/C2C=C(C)C(C)C3C(CC(C)C)NC(=O)C23C(=O)C1` (stereo not given), the “activity, negative = inhibition” value is 2.01% [at 25.7 µM] (inactive).

Turning to `O=C(C1CC1)N1CC[C@@H](Cc2n[nH]c(=O)n2-c2ccc(-c3ccc4occc4c3)cc2)C1`, the “activity, negative = inhibition” value was 2.96% [at 25.7 µM] (inactive).

Consider `Clc1ccc2c(c1)C1=NCCN1c1c(-c3noc(C4CC4)n3)ncn1-2`, for which the “activity, negative = inhibition” value was 1.28% (inactive).

For the compound `CCC(C)C(=O)O[C@@H]1[C@@H](O)[C@@H](O[C@H]2O[C@H](CO)[C@@H](O)[C@H](O)[C@H]2O)O[C@H](CO)[C@H]1O` (stereo not given in full), the “activity, negative = inhibition” value was 2.66% [at 25.7 µM] (inactive).

Regarding `CC(=O)O[C@H](C[C@@H](C)[C@H]1C(=O)[C@H](O)[C@@]2(C)[C@@H]3CCC4C(C)(C)[C@@H](O[C@@H]5OC[C@H](O)[C@H](O)[C@H]5O)CC[C@@]45C[C@@]35CC[C@]12C)[C@@H]1OC1(C)C` (stereo not given in full), the “activity, negative = inhibition” value is 1.42% [at 25.7 µM] (inactive).

Regarding `CC(C)(O)c1ccc2c(c1)C(=O)CC1[C@](C)(CO)CCC[C@]21C` (stereo not given in full), the “activity, negative = inhibition” value is 2.58% (inactive).

Turning to `C/C(=C\CCC(C)(O)c1ccc(C)cc1)C(=O)O` (stereo not given), the “activity, negative = inhibition” value is 2.07% (inactive).

Regarding `CC1CC(O)C2(C)C(C(=O)O)=CCCC2C1(C)CCc1ccoc1` (stereo not given), the “activity, negative = inhibition” value is 0.083% (inactive).

Take `C=C[C@H]1[C@H](O[C@@H]2O[C@H](CO)[C@@H](O)[C@H](O)[C@H]2O)OC=C(C(=O)OC)[C@H]1C[C@@H]1N[C@H](C(=O)O)Cc2c1[nH]c1ccccc21`: the “activity, negative = inhibition” value was -1.05% [at 25.7 µM] (inactive).

Take `COc1cc(C)c(C(=O)O[C@H]2[C@@H](O)[C@H](n3ccc(=O)[nH]c3=O)O[C@@H]2CO)c(OC)c1`: the “activity, negative = inhibition” value was -2.57% [at 25.7 µM] (inactive).
